Screens as filed in PubChem.
MARV entry inh: blocks Marburg virus binding to or entry into cells; hit rate 1.8% among 300,000; Potency, µM (top dose mostly 37.8 µM), for inactives: top-dose activity change, negative = inhibition, usual class: inhibitors; AID 540276; Marburg virus pseudotyped entry inhibition, cell reporter; calls by dose curve; tested in HEK293 cells; further: potency means the concentration at half of the fitted maximal effect
HCMV antiviral: inhibitors of human cytomegalovirus; HFF cells, HCMV-luciferase reporter, 72 h; stronger effect = lower value; activity change, negative = inhibition, % at 57.5 µM; hit rate 4.5% among 410,000; in the data active means activity change below about -60%; inconclusive means no clear call, values can overlap the other calls; inactive means above about -39%
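Luciferase read-out from HCMV-luciferase-infected HFFs (MOI 1 PFU/cell) 72 h post infection at 37C; compounds added after 16 h cell attachment; activity normalized between buffer-only basal and Salinomycin (10uM) inhibitor controls.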
Lassa entry inh: blocks Lassa virus binding to or entry into cells. Potency, µM (series often up to 37.9 µM), inactives show at the highest dose activity change, negative = inhibition, usual class: inhibitors. Lassa virus pseudotype entry inhibition, cell reporter. hit rate 1.2% among 300,000. AID 540256; calls by dose curve; tested in HEK293 cells; further: potency means the concentration at half of the fitted maximal effect; nearly all actives have a fitted effect of over 50% in size
HCV inhibitor: blocks hepatitis C virus; Huh7.5.1 HCVcc-Cre infection, luciferase reporter, 44 h; Potency, µM (highest dose often 41.8 µM), for the others: at the highest dose activity change, negative = inhibition, usual class: inhibitors; hit rate 3.4% among 340,000; active means well fitted inhibition curve with a large enough effect; inconclusive means small, poorly fitted or top-dose-only effect, or another doubt; inactive means no such curve, though single readings can be large or run the other way; further: potency means the concentration at half of the fitted maximal effect
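Cells seeded at 1,000/well and cultured 4 h, then compounds added followed by HCVcc-Cre virus (~0.5 moi). After 44 h further culture, luciferase substrate was added, plates held 15 min at room temperature, and luminescence read for 15 sec.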
FMDV inh: antivirals against foot and mouth disease virus | FMDV antiviral cell-based qHTS | Potency, µM (doses to about 57.9 µM), for the others: at the top dose activity change, negative = inhibition, hits mostly inhibitors | hit rate 1.2% among 410,000; calls by dose curve; tested in HEK293T cells; further: read-out not given here; potency means the concentration at half of the fitted maximal effect; nearly all actives have a fitted effect of over 45% in size
Active calls of the source: *; ? = inconclusive; · = no result given; [ ] = remark or other dose. Only some compounds are listed: those with a hit (about 7.9% of all), similar ones and a draw of the others. On the % scale 0 is the no-effect control and ±100 the full control effect.

SMILES	MARV entry inh	HCMV antiviral	Lassa entry inh	HCV inhibitor	FMDV inh
Cc1ccc(C)c(N(CC(=O)NCc2ccco2)C(=O)CCC(=O)Nc2nccs2)c1	-24%[46.1 µM]	-12	-14%	-6%	3%
O=C(COC(=O)c1ccccc1Cl)NC(=O)NCc1ccccc1	-1%	33	8.2µM*	1%	24%
CCOC(=O)N1CCN(Cc2ccc(O)c3ncccc23)CC1	?	-31	?	4.5µM*	-13%
CC1CCN(C(=O)Cn2cc(SCC(=O)NCc3ccccc3)c3ccccc32)CC1	·	-85*	1%[46.1 µM]	·	-4%
CC[n+]1c(C=C2C=C(C)OC(C)=C2)sc2ccccc21	?	-98*	5µM*	2.5µM*	?
O=C(NCc1ccco1)c1ccc(COc2cccc3ccccc23)cc1	8%	?	-20%	?	-12%
CN(C)c1ccc(/C=C/c2c([N+](=O)[O-])c(=O)n(C)c(=O)n2C)cc1	·	-12	·	-1%	10%
COC(=O)C1=C(C)N(Cc2ccc(C(F)(F)F)cc2)C(=NCc2ccccc2)NC1c1cccc(C(F)(F)F)c1 (centres undefined)	·	-101*	·	·	·
COc1ccc([N+](=O)[O-])cc1NC(=O)Nc1cccc(Cl)c1	-13%	-62*	-10%	?	?
COc1ccccc1C(=O)O/N=C(\N)c1ccccc1Cl	?	16	?	-14%	54%
Cc1noc(C)c1-c1ccc(C(=O)NCc2cccc(Cl)c2)c2occc12	·	102	·	·	-4%
O=C(Nc1cccnc1Cl)c1ccc(S(=O)(=O)N2CCCCCC2)cc1	-2%	-82*	-4%	?	-28%
CCN(C(=O)COC(=O)/C(C#N)=C/c1ccc(OC)cc1)C1CCS(=O)(=O)C1 (centres undefined)	1%	-11	9%	2%[8.37 µM]	6%
Cc1cc([N+](=O)[O-])ccc1NCc1ccc2c(c1)OCCO2	6%	59	26%	10µM*	8%
Nc1cc(Cl)ccc1C(=O)OCC(=O)N1CCOCC1	·	-36	·	4%	8%
CC(=O)C1=C(C)NC(SCC(=O)c2ccc(Cl)cc2Cl)=C(C#N)C1c1ccco1 (centres undefined)	-27%	-68*	?	2.5µM*	·
Cc1ccc(NS(=O)(=O)c2ccc(-n3cccn3)cc2)cc1C	-15%[46.1 µM]	-93*	-15%[46.1 µM]	?	14%
COc1ccc2ncc(S(=O)(=O)c3ccccc3)c(N3CCC4(CC3)OCCO4)c2c1	?	-35	-26%	-13%	?
O=C(Nc1ccccc1N1CCN(C(=O)c2ccccc2)CC1)c1cc(Br)ccc1Cl	?	10	?	?	-16%
COc1ccc(C(=O)Nc2nnc(SCC(=O)NC3CC3)s2)cc1	10µM*	94	?	6%	6%
CC(C)N1CCN(Cc2cccc([N+](=O)[O-])c2)CC1	6%[46.1 µM]	-40	?	-3%	19%
COc1ccc(-c2nc(CSCC(=O)N3CCN(c4cccc(C)c4C)CC3)c(C)o2)cc1OC	·	-93*	?	·	25µM*
COc1cccc(C2/C(=C(\O)c3ccc4c(c3)OCCO4)C(=O)C(=O)N2Cc2cccnc2)c1 (centres undefined)	3%[46.1 µM]	9	?	8%	-2%
COc1ccc(N(C)S(=O)(=O)c2cccc(C(=O)NC3CCCCCC3)c2)cc1	?	-7	?	?	?
COc1c(Cl)cc(-c2noc(C)c2C(=O)NCc2ccccc2)cc1Cl	0%	-68*	·	-7%	-16%
SMILES	MARV entry inh	HCMV antiviral	Lassa entry inh	HCV inhibitor	FMDV inh
O=C(CSc1nccn1Cc1ccccc1)NC1CCCC1	10%	24	7%	28%	-9%
Cc1nc(SCC(=O)OC(C)(C)C)c2c3c(sc2n1)CCCC3	·	-3	-3%[46.1 µM]	·	-6%
CCOC(=O)CNC(=S)N(Cc1cccs1)C1CCCC1	?	15	2%	11%	12%
Cc1cc[n+](CC(=O)c2ccc3c(c2)OCCO3)cc1	-11%[46.1 µM]	-34	10%	6%	-13%
Cc1ccc(C)c(-n2c(N)c(C#N)c3nc4ccccc4nc32)c1	·	-3	3%[46.1 µM]	·	-5%
C=CCc1cccc(/C=N/NC(=O)CCC(=O)Nc2ccc(F)cc2)c1O	13µM*	-84*	?	?	-18%
Nc1cc(S(=O)(=O)N2CCCCC2)ccc1Oc1ccc(Cl)cc1	?	-66*	-26%	?	?
COc1ccc(NC(=O)NNC(=O)C(C)Oc2ccc3ccccc3c2)cc1 (centres undefined)	25%	-10	7%	-23%	-11%
CCCN(CC1CC1)C(=O)CSc1ncnc2sc(C)c(C)c12	2%	-83*	-6%	?	?
O=[N+]([O-])c1ccc(Oc2cccc(F)c2)c2ccncc12	4%	-25	-12%	4µM*	?
COc1ccc(/C=C/N(CCc2ccc(OC)c(OC)c2)C(=O)c2ccccn2)cc1	-11%[14.2 µM]	·	·	·	·
CCOc1cc(CNCCSc2nnnn2C)ccc1OCc1ccc(Cl)cc1Cl	?	-99*	-5%[46.1 µM]	·	?
CC(=O)N1c2ccc(S(=O)(=O)N3CCC(C(=O)NCCc4ccc(Cl)cc4)CC3)cc2CC1C (centres undefined)	?	-40	?	10µM*	?
Cc1c(C(=O)Nc2ccc(F)cc2F)oc2ccc3c(c12)C(=O)CC(C)(C)O3	·	?	19%[46.1 µM]	·	0%
Nc1ccc(Nc2nc(-c3cc4ccccc4oc3=O)cs2)cc1	?	-61*	?	-7%	0%
Cc1ccc(-c2nc(-c3cccs3)c(-c3cccs3)[nH]2)cc1	-29%[46.1 µM]	-16	-14%[46.1 µM]	·	0%
COC(=O)c1scc(-c2ccc(C)cc2)c1S(=O)(=O)Nc1cc(C)c(Cl)cc1OC	·	-28	-15%[46.1 µM]	·	-1%
CC(=O)n1cc([C@H]2C=C(C(=O)N3CCN(Cc4ccccc4)CC3)O[C@@H](OCCCCO)C2)c2ccccc21	·	·	·	10%	0%
CC1CC(C)CN(S(=O)(=O)c2ccc(C(=O)N(C)Cc3ccccc3)cc2)C1 (centres undefined)	·	-65*	·	?	0%
O=c1[nH]c(CN2CCN(c3ccccc3Cl)CC2)nc2ccsc12	7%[46.1 µM]	35	-22%	11%	-30%
O=C(CCl)NC(=O)NC12CC3CC(CC(C3)C1)C2	?	-99*	?	1%	?
C=CCn1c(=O)c(C(=O)Nc2ncccc2C)c(O)c2ccccc21	·	1	·	·	?
CC(C(N)=O)N1C(=O)NC2(CCCc3ccccc32)C1=O (centres undefined)	?	-13	-7%[46.1 µM]	5%	57%
O=C(CSc1nc2c([nH]c3ccccc32)c(=O)n1-c1ccccc1)N1CCCC1	·	3	?	·	-11%
Cc1ccc(NC(=O)NCc2c(-n3cccc3)sc3c2CCCC3)c(Cl)c1	3%[46.1 µM]	-21	-7%[46.1 µM]	·	1%
COc1ccc(/C=N/NC(=O)c2cccc([N+](=O)[O-])c2)cc1O	?	-28	2%	-14%	65%
CCCc1nc2c(C)ccc(C)c2c(N)c1CC	9.2µM*	-2	-24%	?	-21%
